Measurements from PubChem BioAssay (NCI).
The panel holds about 79,000 compounds, 15% with a hit somewhere; the sample as a whole holds those more often. Unmarked numbers belong to inactive results. Activity calls are given as the source filed them. Cut-off read from the data, not from the text of the source: active = growth inhibition above about 70%; inactive = the rest.

assay: NCI Yeast Anticancer Drug Screen. Data for the CLN2oe strain (AID 163);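 note: 0% = growth of vehicle-only control cultures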; conditions: S. cerevisiae CLN2oe strain, at 1.2 µM, active compounds read high
Method in brief: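 Growth of a genetically modified yeast strain is measured after compound exposure and compared with cultures given vehicle alone.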

Row | Structure (SMILES) | growth inhibition [%]
1 | CCOP(=O)(OCC)C(Cc1ccccc1)N=C(c1ccccc1)c1ccccc1 (stereo not drawn) | -50
2 | CCc1ncnc2cc(OCC3CO3)c(OC)cc12 (stereo not drawn) | 20
3 | CCOC(=O)[C@H]1Nc2ccccc2C2c3ccccc3CC21 (stereo partly drawn) | 5
4 | O=CNc1ccc2c(c1)C(=O)c1ccccc1-2 | 10
5 | CCOc1ccc2c(c1)c(CC(=O)O)cn2C | -3
6 | OC1CSCCCSCCSCCCSC1 | -5
7 | N#Cc1c(N)[nH]c2ccc(Sc3ccccc3)cc12 | -6
8 | Cc1ccc(-c2ccc(Nc3c4ccccc4nc4ccccc34)cc2)cn1 | 15
9 | c1ccc2c(c1)NC(NC1Nc3ccccc3N1)N2 | -6
10 | OC(COc1cccc2ccccc12)CN1CCOCC1 (stereo not drawn) | 21
11 | CCC/C(Cl)=N\OC(=O)Nc1ccc(Br)cc1 | 10
12 | COc1ccc(/C=C2\SC(=S)N(/C=C/c3nc4ccccc4[nH]c3=O)C2=O)cc1OC | -17
13 | O=C(NNc1ccnc2cc(Cl)ccc12)/C(=C\c1ccccc1Cl)NC(=O)c1ccccc1 | 11
14 | CSC1=NNC(SC)=NN1 | -8
15 | Cc1c(C2=C(Br)C(=O)N(C)C2=O)c(=O)n(C)c(=O)n1C | -2
16 | NCCNc1ccc(NCCN)c2c1C(=O)c1c(O)ccc(O)c1C2=O | 28
17 | Cn1c(=O)c(-c2ccccc2)c(N=[N+]=[N-])c2ccccc21 | 5
18 | CCCCCCCCCCCCCCCCCCOCC(O)COP(=O)(O)OCC1OC(n2cc(F)c(=O)[nH]c2=O)CC1O (stereo not drawn) | 30
19 | CCS(=O)(=O)c1ccc(/C=C/C=N/NC(=S)NCC(C)C)cc1 | 2
20 | CCC(=O)Oc1c(Cl)cc(Cl)c2ccccc12 | -5

Row | Structure (SMILES) | growth inhibition [%]
21 | COc1cc2c3c(cccc3c1)C(=O)N(CCN(C)C)C2=O | -5
22 | CN(C)c1ccc(C(C#N)=C(C#N)C#N)cc1 | 2
23 | O=C(CCCN1CCC2(CC1)CC(=O)N(N1CCCCCC1)C2=O)c1ccc(F)cc1 | 49
24 | O=C1C2C(C(=O)N1c1ccc(OCc3ccccc3)cc1)C1c3ccccc3C2C2CCCCN21 (stereo not drawn) | -5
25 | CCN(CC)CCC(=O)c1ccc(Oc2ccc(F)cc2)cc1 | 10
26 | O=Nc1c(NO)ccc2nn(-c3ccccc3)nc12 | 5
27 | CC(=O)SCCC[Si](C)(C)CCCSC(C)=O | -4
28 | O=C(O)C1CCCCC1c1c2ccc(=O)c(O)c-2oc2c(O)c(O)ccc12 (stereo not drawn) | 15
29 | Cc1ccc(NN(NC(=O)OC(C)C)C(=O)OC(C)C)cc1 | -3
30 | O=C1c2ccccc2C(=O)c2cc(CBr)ccc21 | 1
31 | Cc1c(C(Cc2ccccc2N(C)C(=O)/C=C\C(=O)O)c2c[nH]c3ccccc23)c2ccccc2n1C (stereo not drawn) | -11
32 | CC(C)/C(Cl)=N\OC(=O)Nc1ccc(F)cc1 | 12
33 | O=C1OC(=O)C2CCCC3CCCC1C32 (stereo not drawn) | 40
34 | CCOC(=O)C(NC(=O)c1ccccc1)(N1CCN(c2cc3c(cc2F)c(=O)c(C(=O)O)cn3C2CC2)CC1)C(F)(F)F (stereo not drawn) | -1
35 | COc1ccc(NC(=S)N/N=C(\c2ccccc2)c2ccccn2)cc1 | -1
36 | C=CCC1=C(C)C(OC(=O)/C=C/c2ccccc2)CC1=O (stereo not drawn) | 2
37 | NNc1c(F)c(F)cc(F)c1F | 0
38 | COP(=O)(OC)/C(=C\C1=CN(C(c2ccccc2)(c2ccccc2)c2ccccc2)CN1)NC=O | 3
39 | COC(=O)c1cc(-c2ccc(C)cc2)[nH]c(=O)c1C#N | -3

same assay, conditions: S. cerevisiae CLN2oe strain, at 3.7 µM, active compounds read high

Row | Structure (SMILES) | growth inhibition
40 | CCOP(=O)(OCC)C(Cc1ccccc1)N=C(c1ccccc1)c1ccccc1 (stereo not drawn) | -18%
41 | CCc1ncnc2cc(OCC3CO3)c(OC)cc12 (stereo not drawn) | 15%
42 | CCOC(=O)[C@H]1Nc2ccccc2C2c3ccccc3CC21 (stereo partly drawn) | -1%
43 | O=CNc1ccc2c(c1)C(=O)c1ccccc1-2 | 10%
44 | CCOc1ccc2c(c1)c(CC(=O)O)cn2C | -1%
45 | OC1CSCCCSCCSCCCSC1 | -12%
46 | N#Cc1c(N)[nH]c2ccc(Sc3ccccc3)cc12 | -22%
47 | Cc1ccc(-c2ccc(Nc3c4ccccc4nc4ccccc34)cc2)cn1 | 19%
48 | c1ccc2c(c1)NC(NC1Nc3ccccc3N1)N2 | -17%
49 | OC(COc1cccc2ccccc12)CN1CCOCC1 (stereo not drawn) | 48%
50 | CCC/C(Cl)=N\OC(=O)Nc1ccc(Br)cc1 | 15%
51 | COc1ccc(/C=C2\SC(=S)N(/C=C/c3nc4ccccc4[nH]c3=O)C2=O)cc1OC | -11%
52 | O=C(NNc1ccnc2cc(Cl)ccc12)/C(=C\c1ccccc1Cl)NC(=O)c1ccccc1 | 32%
53 | CSC1=NNC(SC)=NN1 | 17%
54 | Cc1c(C2=C(Br)C(=O)N(C)C2=O)c(=O)n(C)c(=O)n1C | 0%
55 | NCCNc1ccc(NCCN)c2c1C(=O)c1c(O)ccc(O)c1C2=O | 20%
56 | Cn1c(=O)c(-c2ccccc2)c(N=[N+]=[N-])c2ccccc21 | -17%
57 | CCCCCCCCCCCCCCCCCCOCC(O)COP(=O)(O)OCC1OC(n2cc(F)c(=O)[nH]c2=O)CC1O (stereo not drawn) | 28%
58 | CCS(=O)(=O)c1ccc(/C=C/C=N/NC(=S)NCC(C)C)cc1 | -2%
59 | CCC(=O)Oc1c(Cl)cc(Cl)c2ccccc12 | -2%

Row | Structure (SMILES) | growth inhibition
60 | COc1cc2c3c(cccc3c1)C(=O)N(CCN(C)C)C2=O | 13%
61 | CN(C)c1ccc(C(C#N)=C(C#N)C#N)cc1 | 7%
62 | O=C(CCCN1CCC2(CC1)CC(=O)N(N1CCCCCC1)C2=O)c1ccc(F)cc1 | 45%
63 | O=C1C2C(C(=O)N1c1ccc(OCc3ccccc3)cc1)C1c3ccccc3C2C2CCCCN21 (stereo not drawn) | -10%
64 | CCN(CC)CCC(=O)c1ccc(Oc2ccc(F)cc2)cc1 | 17%
65 | O=Nc1c(NO)ccc2nn(-c3ccccc3)nc12 | 35%
66 | CC(=O)SCCC[Si](C)(C)CCCSC(C)=O | -6%
67 | O=C(O)C1CCCCC1c1c2ccc(=O)c(O)c-2oc2c(O)c(O)ccc12 (stereo not drawn) | 28%
68 | Cc1ccc(NN(NC(=O)OC(C)C)C(=O)OC(C)C)cc1 | -11%
69 | O=C1c2ccccc2C(=O)c2cc(CBr)ccc21 | 5%
70 | Cc1c(C(Cc2ccccc2N(C)C(=O)/C=C\C(=O)O)c2c[nH]c3ccccc23)c2ccccc2n1C (stereo not drawn) | -2%
71 | CC(C)/C(Cl)=N\OC(=O)Nc1ccc(F)cc1 | 16%
72 | O=C1OC(=O)C2CCCC3CCCC1C32 (stereo not drawn) | 71% (active)
73 | CCOC(=O)C(NC(=O)c1ccccc1)(N1CCN(c2cc3c(cc2F)c(=O)c(C(=O)O)cn3C2CC2)CC1)C(F)(F)F (stereo not drawn) | 3%
74 | COc1ccc(NC(=S)N/N=C(\c2ccccc2)c2ccccn2)cc1 | -4%
75 | C=CCC1=C(C)C(OC(=O)/C=C/c2ccccc2)CC1=O (stereo not drawn) | 2%
76 | NNc1c(F)c(F)cc(F)c1F | -4%
77 | COP(=O)(OC)/C(=C\C1=CN(C(c2ccccc2)(c2ccccc2)c2ccccc2)CN1)NC=O | 8%
78 | COC(=O)c1cc(-c2ccc(C)cc2)[nH]c(=O)c1C#N | 1%
